This is part of a sample that, as a whole, favours compounds with a hit. Of some 83,000 tested, about 20% had one in any assay.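 Method: cells in 96-well plates; compound added at one concentration; 48 h incubation; percent growth measured; values under 10 scored active.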 Values without a mark were called inactive. Activity calls are given as the source filed them.

The text below walks through data of PubChem BioAssay (NCI).

This assay concerns PC-3 prostate. Briefly: NCI-60 one-dose screen, 48 h (100 = growth as untreated, 0 = no growth, -100 = all killed). The conditions noted are these: 10 µM unless noted.
In the case of `CCN(CC)CC#CCOC(=O)[C@]1(C)CCC[C@]2(C)[C@H]3C[C@H]4C(C(C)C)=C[C@]3(CC[C@H]21)[C@@H]1C(=O)CCC(=O)[C@@H]14`, the growth is 25%.

As to `CN1CCN(CC#CCOC(=O)CNC(=O)[C@]23CCC(C)(C)C[C@H]2C2=CC[C@@H]4[C@@]5(C)CC[C@H](O)C(C)(C)[C@@H]5CC[C@@]4(C)[C@]2(C)CC3)CC1`, the growth is 83.4%.

Consider `Nc1cc(N)c(S(=O)(=O)O)cc1N=Nc1cc([N+](=O)[O-])ccc1O`, for which the growth was 87.1%.

As to `COc1ccc2c(c1)Oc1nc(N)c(C#N)c(N)c1C2Sc1ccc(SC)cc1` (stereo not drawn), the growth was 35.9%.

On to `CO[C@@]12C=C[C@@]34CCC(=O)N3c3ccccc3[C@@H](O1)C4C2`, for which the growth was 100%.

Consider `COc1cc(NC(=O)Nc2cnc(Nc3ccc(N4CCOCC4)cc3)nc2Oc2ccc(F)cc2)cc(OC)c1`, for which the growth is 83%.

Consider `C/C(=N/Nc1nc2ccccc2n1C)c1ccccn1`, for which the growth is 19.1%.

As for `Cc1cccc(C)c1NC(=O)CN(CC(C)C)CC(O)COc1ccccc1` (stereo not drawn), the growth was 86.3%.

In the case of `COC(=O)c1ccc2c(c1)NC(=O)[C@@H]1CCCN21`, the growth is 100%.

In the case of `O=C1c2ccccc2C(=O)c2c1oc1c2c(=O)[nH]c2ccc(Cl)cc21`, the growth was -33.3% (active).

For `COc1cc(NC(=O)Nc2cnc(Nc3ccc(N4CCOCC4)cc3)nc2Oc2ccc(C(F)(F)F)cc2)cc(OC)c1`, the growth is 93.3%.

`COc1ccc(C(=O)c2cc(F)c(F)c(OC)c2F)cc1OC(=O)CCl`: the growth is 38.4%.

As for `Nc1c(C(=O)Nc2cccc3ccccc23)sc2nc3c(cc12)CCCCC3`, the growth was 34.1%.

As for `O=c1[nH]c2ccccc2cc1-c1nc2ccncc2[nH]1`, the growth was 74%.

`C=C1C(=O)O[C@H]2[C@H]1CC/C(COC(=O)NCc1nc3ccccc3[nH]1)=C\CC[C@@]1(C)O[C@@H]21`: the growth is 85.6%.

On to `Cc1cccc(C)c1NCc1nnc(-c2ccco2)o1`, for which the growth is 81%.

Consider `Nc1c(C(=O)Nc2ccccn2)sc2nc3c(cc12)CCCC3`, for which the growth is 64.9%.

On to `Cc1c(Cl)cccc1NC(=O)c1sc2nc3c(cc2c1N)CCCCC3`, for which the growth was 37.9%.

Consider `CCSc1nc(Cl)c(C#N)c(-c2ccc(F)cc2)n1`, for which the growth was 98.9%.

Turning to `CCc1n(Cc2ccc3ccccc3c2)c2ccccc2[n+]1Cc1ccc2ccccc2c1`, the growth is 52.9%.

Consider `NC(=O)CN1C(=O)c2ccccc2C1=O`, for which the growth was 99.5%.

With `O=C1C(=O)c2c(nc3ccc(C(F)(F)F)cn23)-c2ccccc21`, the growth was -85% (active).

Take `COc1cccc(NC(=O)Nc2ccc(Nc3ncnc4[nH]c(C)c(C)c34)cc2)c1`: the growth is 93.9%.

With `NC(=O)c1ccc2nc3c(n2c1)C(=O)C(=O)c1ccccc1-3`, the growth was -48.3% (active).

Turning to `O=C(O)c1cc(N=Nc2ccc(-c3ccc(N=Nc4c(S(=O)(=O)O)cc5ccc(Nc6ccccc6)cc5c4O)cc3)cc2)ccc1O`, the growth was 96.4%.

Consider `C=C1C(=O)O[C@H]2[C@H]1CCC(/C=N/c1ncc(Br)cc1N)=C\CC[C@@]1(C)O[C@@H]21`, for which the growth is 26.7%.

In the case of `Cc1nc2sc(C(=O)Nc3ccccc3Cl)c(N)c2cc1C(C)O` (stereo not drawn), the growth is 83.5%.

For `COc1ccc(/C=C/C(=O)c2ccc(NC(=O)CSc3nnc(-c4ccc(OC)c(OC)c4)n3-c3ccccc3)cc2)cc1`, the growth was 53.1%.

As for `O=c1c2ccccc2n(CC(O)CN2CCCC2)c2c(Br)cccc12` (stereo not drawn), the growth is 95.9%.

Turning to `O=C(CCCCCCCCC(=O)Nc1cccc(C2=NCCN2)c1)Nc1cccc(C2=NCCN2)c1`, the growth is 84.9%.

Take `Cc1ccc(C(=O)/C(=C/c2ccc([N+](=O)[O-])cc2)S(=O)Cc2ccccc2)cc1` (stereo not drawn): the growth is -0.822% (active).

For `COc1ccc(-c2nc(C#N)c(NCC(c3ccc(Cl)cc3)N3CCCCC3)o2)cc1` (stereo not drawn), the growth is 75.3%.

As to `O=C1CC(c2ccc(O)c(O)c2)Oc2cc(O)c([C@@H]3O[C@H](CO)[C@@H](O)[C@H](O)[C@H]3O)c(O)c21` (stereo partly drawn), the growth is 97.3%.

As for `CCCn1c2cc(OCc3cn(-c4ccc(Cl)cc4)nn3)ccc2c2ccnc(C)c21`, the growth was 71.2%.

Take `COc1ccccc1C(=O)/C=C/c1cc2cccc(OC)c2[nH]c1=O`: the growth was 31.1%.

In the case of `O=[N+]([O-])c1ccc(N=Nc2c(O)c(N=Nc3cc([N+](=O)[O-])cc([N+](=O)[O-])c3O)cc(N=Nc3cc(S(=O)(=O)O)cc4cc(S(=O)(=O)O)cc(O)c34)c2O)cc1`, the growth was 86.7%.

In the case of `COc1cc(N=Nc2cc(S(=O)(=O)O)cc3cc(S(=O)(=O)O)cc(O)c23)c(C)cc1N=Nc1c(S(=O)(=O)O)cc2cc(Nc3ccccc3)ccc2c1O`, the growth is 90%.

As for `C=C1C(=O)O[C@H]2[C@H]1CC/C(COC(=O)/C=C/c1cccnc1)=C\CC[C@@]1(C)O[C@@H]21`, the growth is 57.5%.
